Some test systems named below: SR leukemia; RPMI-8226 leukemia; OVCAR-8 ovarian; OVCAR-5 ovarian; OVCAR-4 ovarian; SK-OV-3 ovarian; IGROV1 ovarian; OVCAR-3 ovarian; HS 578T breast; NCI/ADR-RES ovarian; T-47D breast; BT-549 breast; MDA-MB-435 melanoma; SW-620 colon; MCF7 breast; HCT-116 colon; HCC-2998 colon; KM12 colon.
Experiment in all cases: NCI-60 one-dose screen, 48 h (100 = growth as untreated, 0 = no growth, -100 = all killed)
Holding throughout (conditions): 10 µM unless noted

Each structure is given as a SMILES string. Compounds without any hit were thinned out: in the full panel of roughly 83,000, 20% have a hit.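 In brief: 96-well plates, 48 h treatment, single concentration, percent growth endpoint.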 Unmarked numbers belong to inactive results. The source made the active and inactive calls. Rule for the calls: active = growth percent below 10; inactive = the rest.

Take `CC(C)(O)c1cncc(-c2ccc3ncc(C#N)c(N4CCc5cc(F)c(Cl)cc54)c3c2)c1`: the growth is 11.8% in the assay with SR leukemia; 13.5% with RPMI-8226 leukemia; 11.1% in the assay with OVCAR-8 ovarian; 16.7% in the assay on OVCAR-5 ovarian; -1.6% (active) with OVCAR-4 ovarian; -22.1% (active) in the assay with SK-OV-3 ovarian. Further, the growth in the assay with IGROV1 ovarian was -14.5% (active); in the assay with OVCAR-3 ovarian it was 9.12% (active); in the assay with HS 578T breast it was -28% (active); in the assay on NCI/ADR-RES ovarian, 14.8%; with T-47D breast, 2.88% (active); in the assay on BT-549 breast, 2.34% (active). Besides, the growth in the assay on MDA-MB-435 melanoma is 17.9%; in the assay on SW-620 colon, 26.6%; in the assay with MCF7 breast, 8.93% (active); with HCT-116 colon, 24.8%; in the assay with HCC-2998 colon, 18.7%; in the assay with KM12 colon it was 34.3%.
As for `O=C(CSc1nc2ccccc2c(=O)n1-c1ccc(Cl)cc1)N/N=C/c1ccc(Oc2ccc(Cl)cc2)cc1`, the growth was 32.9% in the assay with SR leukemia; 24.7% with RPMI-8226 leukemia; 13.4% in the assay on OVCAR-8 ovarian; 70.6% with OVCAR-5 ovarian; 1.7% (active) in the assay on OVCAR-4 ovarian; 33.8% in the assay with SK-OV-3 ovarian. The growth in the assay on IGROV1 ovarian was 20.6%; in the assay with OVCAR-3 ovarian it was 87.3%; in the assay on HS 578T breast it was 21.4%; with NCI/ADR-RES ovarian it was 15.7%; in the assay on T-47D breast, 30.1%; with BT-549 breast it was -17.7% (active). In addition, the growth was 25.1% in the assay with MDA-MB-435 melanoma; 2.62% (active) in the assay with SW-620 colon; 15.5% in the assay on MCF7 breast; -67.8% (active) with HCT-116 colon; 20.3% in the assay on HCC-2998 colon; 17.4% in the assay on KM12 colon.
For the compound `Clc1cccc(/C=N/Nc2nc(N/N=C/c3cccc(Cl)c3)nc(N3CCCCC3)n2)c1`, the growth with SR leukemia was 74.6%; in the assay with RPMI-8226 leukemia, 72.4%; in the assay with OVCAR-8 ovarian, 89.2%; in the assay on OVCAR-5 ovarian, 110%; in the assay with OVCAR-4 ovarian it was 90.2%; with SK-OV-3 ovarian, 109%. The growth in the assay on IGROV1 ovarian is 105%; in the assay on OVCAR-3 ovarian it was 91.4%; with HS 578T breast it was 105%; in the assay with NCI/ADR-RES ovarian, 95.2%; in the assay on T-47D breast, 76%; with BT-549 breast, 94.9%. Further, the growth in the assay on MDA-MB-435 melanoma is 90.4%; in the assay with SW-620 colon, 103%; in the assay on MCF7 breast, 83.1%; with HCT-116 colon, 97.2%; in the assay with HCC-2998 colon it was 108%; with KM12 colon it was 91.1%.
In the case of `COc1ccc(C2CC(c3cccc(OCCCCOc4cccc(C5=NN(C(C)=O)C(c6ccc(OC)cc6)C5)c4)c3)=NN2C(C)=O)cc1` (configuration not stated), the growth in the assay on SR leukemia is 39.3%; in the assay with RPMI-8226 leukemia, 33.8%; in the assay on OVCAR-8 ovarian, 68.2%; with OVCAR-5 ovarian, 96.2%; in the assay with OVCAR-4 ovarian, 20%; with SK-OV-3 ovarian it was 83.5%. The growth was 83.8% with IGROV1 ovarian; 68.2% in the assay with OVCAR-3 ovarian; 89.3% in the assay with HS 578T breast; 75.7% in the assay on NCI/ADR-RES ovarian; 40.1% with T-47D breast; 69.8% in the assay on BT-549 breast. Further, the growth was 60.3% in the assay with MDA-MB-435 melanoma; 87.1% in the assay with SW-620 colon; 39.9% with MCF7 breast; 47.3% with HCT-116 colon; 83.1% in the assay on HCC-2998 colon; 70.5% in the assay on KM12 colon.
For `CC1(C)CC[C@]2(C(=O)O)CC[C@]3(C)C(=CC[C@@H]4[C@@]5(C)CC[C@H](NOCCCN)C(C)(C)[C@@H]5CC[C@]43C)[C@@H]2C1`, the growth in the assay on SR leukemia was -8% (active); in the assay with RPMI-8226 leukemia, 34.7%; in the assay with OVCAR-8 ovarian it was 95.2%; in the assay on OVCAR-5 ovarian, 100%; in the assay on OVCAR-4 ovarian it was 95.2%; in the assay on SK-OV-3 ovarian it was 95.8%. In addition, the growth in the assay on IGROV1 ovarian was 99.3%; in the assay on OVCAR-3 ovarian, 95.6%; in the assay on HS 578T breast, 87.1%; with NCI/ADR-RES ovarian, 99.4%; in the assay on T-47D breast it was 73.1%; in the assay with BT-549 breast, 80%. For the same compound, the growth with MDA-MB-435 melanoma is 91.7%; in the assay with SW-620 colon, 83.8%; in the assay with MCF7 breast it was 68.2%; with HCT-116 colon it was 57.2%; with HCC-2998 colon, 76.3%; in the assay on KM12 colon it was 80.9%.
On to `COc1ccc2c(c1)c(-c1nnc(N)nc1-c1c[nH]c3ccc(F)cc13)cn2C`, for which the growth is 12.5% in the assay on SR leukemia; 28.2% with RPMI-8226 leukemia; 59.5% in the assay on OVCAR-8 ovarian; 84.2% with OVCAR-5 ovarian; 86.3% in the assay on OVCAR-4 ovarian; 80.7% in the assay on SK-OV-3 ovarian. For the same compound, the growth is 45.7% with IGROV1 ovarian; 3.98% (active) with OVCAR-3 ovarian; 49.8% with HS 578T breast; 75.2% in the assay on NCI/ADR-RES ovarian; 46.5% in the assay on T-47D breast; 53.5% with BT-549 breast. Moreover, the growth in the assay with MDA-MB-435 melanoma was 3.37% (active); in the assay on SW-620 colon, 25.7%; in the assay on MCF7 breast, 18.9%; with HCT-116 colon, 21.4%; in the assay on HCC-2998 colon, 74.6%; in the assay on KM12 colon, 22.9%.
For `NC1=NC2(CCCC2)N(c2ccc(S(=O)(=O)Nc3nccs3)cc2)C(N)=N1`, the growth in the assay on SR leukemia is 98.2%; in the assay on RPMI-8226 leukemia, 94.1%; with OVCAR-8 ovarian it was 105%; with OVCAR-5 ovarian, 101%; in the assay with OVCAR-4 ovarian, 110%; in the assay with SK-OV-3 ovarian, 114%. Also, the growth in the assay with IGROV1 ovarian was 103%; in the assay on OVCAR-3 ovarian, 116%; in the assay on HS 578T breast, 109%; in the assay with NCI/ADR-RES ovarian, 100%; in the assay with BT-549 breast, 102%; with MDA-MB-435 melanoma, 107%. Besides, the growth in the assay on SW-620 colon is 105%; in the assay on MCF7 breast it was 97.6%; with HCT-116 colon, 109%; in the assay on HCC-2998 colon, 109%; in the assay on KM12 colon, 101%.
Regarding `Cc1ccc2c(n1)C(=O)C(Cl)=C(Nc1cccc(C(=O)OC(C)(C)C)c1)C2=O`, the growth was 5.81% (active) with SR leukemia; 28% in the assay on RPMI-8226 leukemia; 87.3% with OVCAR-8 ovarian; 130% with OVCAR-5 ovarian; 65.7% in the assay on OVCAR-4 ovarian; 97.2% in the assay on SK-OV-3 ovarian. The growth was 88.2% with IGROV1 ovarian; 37.5% with OVCAR-3 ovarian; 102% with HS 578T breast; 59.1% in the assay on T-47D breast; 102% with BT-549 breast; 97.9% in the assay with MDA-MB-435 melanoma. For the same compound, the growth with SW-620 colon was 64.3%; in the assay with MCF7 breast, 53.3%; in the assay with HCT-116 colon, 14%; in the assay on HCC-2998 colon, 113%; in the assay with KM12 colon, 99.2%.

For the origin of these results see PubChem BioAssay (NCI).
